VDR inhibitor – blocks the human vitamin D receptor; Potency, µM, without a hit: max response, negative = inhibition, actives largely listed as inhibitors; VDR-SRC2-3 peptide fluorescence polarization, 2 h; P11473; 400,000 compounds, 0.93% hits
Target sequence (P11473 whole entry, looked up): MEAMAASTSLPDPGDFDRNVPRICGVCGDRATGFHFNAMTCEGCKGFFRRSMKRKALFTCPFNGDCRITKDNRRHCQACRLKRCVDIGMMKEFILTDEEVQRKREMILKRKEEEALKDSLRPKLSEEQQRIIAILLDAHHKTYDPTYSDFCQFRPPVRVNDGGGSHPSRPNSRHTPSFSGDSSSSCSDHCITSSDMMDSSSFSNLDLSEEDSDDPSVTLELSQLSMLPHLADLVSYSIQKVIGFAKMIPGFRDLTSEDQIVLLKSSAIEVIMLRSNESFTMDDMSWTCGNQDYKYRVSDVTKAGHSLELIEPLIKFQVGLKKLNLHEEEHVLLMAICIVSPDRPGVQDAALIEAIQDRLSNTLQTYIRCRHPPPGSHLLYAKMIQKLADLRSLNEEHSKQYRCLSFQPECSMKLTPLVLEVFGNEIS
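Compounds are added to VDR with labelled SRC2-3 coactivator peptide and held 2 h at room temperature. Inhibition of the VDR–peptide interaction is then read as a change in fluorescence polarization.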
PLK1 PBD inh – inhibitors of human PLK1 polo-box domain binding; P53350; Potency, µM, without a hit: max response, negative = inhibition, usual class: inhibitors; AID 720504; 360,000 compounds, 2.8% hits; Plk1 PBD binding of FITC phosphopeptide, fluorescence polarization; note: series mostly up to about 57 µM; nearly all actives have a fitted effect of over 65% in size
TDP1 cell noCPT – qHTS for Inhibitors of human tyrosyl-DNA phosphodiesterase 1 (TDP1): qHTS in cells in absence of CPT; DT40 Tdp1-/- hTDP1 cells, no CPT, ATP luminescence, 48 h; Potency, µM (doses to about 46.2 µM), inactives show top-dose activity change, negative = growth inhibition, usual class: inhibitors; 420,000 compounds, 15% hits; AID 686978, 2013; note: nearly all actives have a fitted effect of over 55% in size
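Chicken DT40 Tdp1-/- cells stably complemented with human TDP1 were seeded at 400 cells/well with DMSO in place of 20 nM camptothecin. After compound pinning, cells grew at least 48 hr at 37 °C; viability read by CellTiter-Glo luminescence.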
TDP1 cell CPT – growth inhibition of DT40 Tdp1-/-;hTDP1 cells with camptothecin (screen for TDP1 inhibitors); chicken DT40 Tdp1-/-;hTDP1 cells + 20 nM CPT, ATP luminescence, 48 h; Potency, µM (highest dose often 46.2 µM), for the others: top-dose activity change, negative = growth inhibition, actives largely listed as inhibitors; 420,000 compounds, 12% hits; note: nearly all actives have a fitted effect of over 55% in size
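Cell growth measured by CellTiter-Glo luminescence after a minimum 48 h, 37 C compound exposure with 20 nM CPT in Tdp1-knockout DT40 cells stably expressing hTDP1, seeded 400/well; qHTS titration format.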
TDP1 block – blocks human tyrosyl-DNA phosphodiesterase 1; 350,000 compounds, 0.28% hits; AID 485290; Potency, µM (highest dose often 130 µM), for the others: top-dose activity change, negative = inhibition, hits mostly inhibitors; Q9NUW8; recombinant TDP1, AlphaScreen DNA substrate cleavage; note: nearly all actives have a fitted effect of over 40% in size
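Signal: AlphaScreen proximity between streptavidin donor and anti-FITC acceptor beads on intact substrate. Reaction: Tdp1 1 nM, substrate 15 nM final, 5 min RT after 15 min compound preincubation.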
GCN5L2 inh – blocks human GCN5L2 histone acetyltransferase | Q92830 | GCN5L2 HAT assay, ThioGlo1 CoA-SH fluorescence | Potency, µM (series often up to 58.9 µM), for the others: top-dose activity change, negative = inhibition, actives largely listed as inhibitors | 390,000 compounds, 0.21% hits | AID 504327
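Free CoA generated was detected with ThioGlo1 (50uM) fluorescence at Ex340nm/Em540nm, read immediately and after 20 min at room temperature. Enzyme, 20 nM in HEPES pH 7.5 buffer, saw compounds 15 min before adding 75uM H3(1-25) peptide and 70uM acetyl-CoA.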
* = called active by the depositor; ? = inconclusive; nt = not tested or not shown; [ ] = another dose, or the depositor's remark. Compounds with a hit are over-represented: about 18% of the library has one in this group of screens. Calls come from the whole dose curve; as a rule, active = well fitted curve in the direction sought with a large enough effect; inconclusive = small, poorly fitted or top-dose-only effect, or another doubt; inactive = no such curve, though single readings can be large; an effect the other way counts as inactive or inconclusive. % is set by controls: 0 for no effect and ±100 for the full control effect; potency is the fitted concentration of half-maximal effect.

SMILES | VDR inhibitor | PLK1 PBD inh | TDP1 cell noCPT | TDP1 cell CPT | TDP1 block | GCN5L2 inh
O=C(COc1cccc(Cl)c1)Nc1nc(-c2ccc(S(=O)(=O)N3CCOCC3)cc2)cs1 | -6.0% | -17.9% | 11.6µM* | 20.6µM* | -2.2% | -7.4%
COc1ccc(C)cc1N(CC(=O)NC1CCCC1)C(=O)Cn1nnc(-c2ccc(C)o2)n1 | 5.0% | -9.7% | -23.2% | 1.5% | 10.2% | -8.1%
C[C@H](NCCC(c1ccccc1)c1ccccc1)c1ccccc1 | 7.1% | nt | nt | nt | 9.2%[21 µM] | 10.5%[21.4 µM]
CC1CCN(C(=O)c2ccc3c(c2)C(=O)c2ccccc2-3)CC1 | nt | -8.4% | ? | ? | nt | nt
Cn1c(SCC(=O)N2CCOCC2)ncc(C(=O)Nc2ccc(F)cc2)c1=O | -3.0% | nt | ? | ? | 0.0% | -4.1%
CCCCc1nc2c(C)c(N)cnc2n1Cc1cccc([N+](=O)[O-])c1 | -1.7% | -6.2% | ? | -1.4% | nt | 0.4%
CCCCCN(C(=O)CCC(=O)OCC(=O)c1ccc(C(C)CC)cc1)c1c(N)n(CCCC)c(=O)[nH]c1=O (centres undefined) | 3.4% | -3.1% | ? | ? | 0.0% | -3.7%
Cc1ccc(C(=O)N2CCN(c3ccc([N+](=O)[O-])c(N4CCOCC4)c3)CC2)cc1 | 8.4% | 4.5% | ? | 29.1µM* | 1.8% | -7.0%
Cc1cccc2c1-c1sc(C(=O)NCCCN3CCN(c4cccc(Cl)c4)CC3)cc1CO2 | -5.5% | nt | ? | 23.1µM* | 5.9% | -10.6%
Cc1oc2ncn(C)c(=O)c2c1C(=O)Nc1ccc(F)cc1 | 0.9% | nt | -19.7% | -1.4% | 6.4% | -6.9%
NS(=O)(=O)c1ccc(CCNC(=O)Cc2cccs2)cc1 | -3.6% | -1.5% | -10.9% | -11.1% | nt | -14.2%
C[C@H](O)[C@@H]1C(=O)N2CCc3c([nH]c4ccccc34)[C@@H]2C[C@@H]1N(C)Cc1ccc2c(c1)OCO2 | nt | -4.0% | 16.4µM* | ? | nt | nt
CC(C)CCN(C(=O)Nc1ccccc1)C(C)c1cccs1 (centres undefined) | -0.7% | -6.5% | 18.4µM* | 20.6µM* | 2.3% | -3.7%
Cc1ccccc1NC(=O)c1cccc(S(=O)(=O)Nc2cccc(C(=O)O)c2)c1 | 9.8% | 3.9% | 11.9% | -0.6% | nt | -7.0%
Cc1cccc(-n2c(SCC(=O)NCC3CCCO3)nc3ccccc3c2=O)c1C (centres undefined) | -5.6% | 3.0% | 23.1µM* | 14.6µM* | 2.1% | 1.1%
CC(C)CC1NC(=S)N(C2CCCCC2)C1=O (centres undefined) | -23.8% | 2.99µM* | 14.6µM* | 8.2µM* | 1.9% | 12.4%
COC(=O)[C@]12CCCCC=C1N(CCc1ccc(OC)c(OC)c1)C(=O)[C@H](CC(=O)N1CCC(c3ccccc3)CC1)C2 | nt | 0.0% | 8.2µM* | 8.2µM* | nt | nt
CC(C)C(=O)Nc1ccc(Nc2ccccc2)cc1 | 7.6% | -4.8% | 10.3µM* | 11.6µM* | 2.6% | 2.6%
COc1ccc(OCCCCn2c(C3CC(=O)N(c4cccc(Cl)c4)C3)nc3ccccc32)cc1 (centres undefined) | 9.5% | nt | 5.8µM* | 8.2µM* | 5.1% | -11.6%
Cc1ccccc1CN1CCN(c2ccc(S(=O)(=O)N3CCCC3)cn2)CC1 | 8.0% | 4.6% | ? | ? | 1.3% | -0.4%
CC(C)(C)C1CCSC2=NCCC[C@]2(c2ccccc2)C1 (some centres undefined) | nt | -0.4% | 18.4µM* | ? | nt | nt
O=C1NC[C@H](Cc2ccccc2)N(C[C@@H]2CCCN2C[C@H](Cc2ccccc2)N2C[C@H](Cc3ccccc3)N(CC3CCCCC3)C(=O)C2=O)C1=O | nt | -0.1% | 23.1µM* | 16.4µM* | nt | nt
O=C(Cn1c(=O)c(CNc2ccccc2)cc2cc3c(cc21)OCCO3)Nc1ccccc1Cl | -0.7% | nt | ? | -121.4% | -2.8% | -27.8%
CN(C)CCCNC(=O)/C(=C\C=C\c1ccccc1)NC(=O)c1ccc([N+](=O)[O-])cc1 | 17.9% | -7.4% | ? | 2.1% | nt | -0.6%
Cc1[nH]n(-c2ccc(Cl)cc2)c(=O)c1/C=N/c1nnc(-c2ccccc2)s1 | 5.1% | -0.2% | 16.4µM* | ? | 5.7% | -1.6%
SMILES | VDR inhibitor | PLK1 PBD inh | TDP1 cell noCPT | TDP1 cell CPT | TDP1 block | GCN5L2 inh
Cc1ccc(CNC(=O)c2cc3cc(Br)ccc3oc2=N)cc1 | 10.0% | 0.0% | -20.5% | -27.9% | 2.8% | 4.2%
CC(C)CC(NC(=O)OC(C)(C)C)c1cn([C@@H](CCC(=O)OC(C)(C)C)C(=O)N2CCN(C(=O)OC(C)(C)C)CC2)nn1 (some centres undefined) | 2.6% | 2.3% | 16.4µM* | 16.4µM* | 3.8% | -8.0%
Cc1ccn2cc(-c3ccc(NS(=O)(=O)c4ccccc4)cc3)nc2c1 | 14.8% | 1.4% | 29.1µM* | ? | 5.6% | 0.0%
CC(C)(C)CC(C)(C)NC(=O)Nc1cccc([N+](=O)[O-])c1 | -26.5% | -6.8% | 16.4µM* | ? | -4.9% | -18.1%
Cc1ccc(S(=O)(=O)CCC(=O)Nc2ccc(F)cc2)cc1 | 4.2% | -16.9% | 3.8% | -0.9% | -10.4% | -7.3%
NS(=O)(=O)Nc1c(Br)cc(Br)c2cccnc12 | ? | nt | nt | nt | -0.3% | nt
Cc1cccc(OCCn2c(S(=O)(=O)O)nc3ccccc32)c1 | 0.9% | -4.6% | 5.0% | 13.2% | 4.8% | -7.8%
CC(C)(C)[C@H]1COC(=O)[C@@H](Cc2ccc(F)cc2)CC/C=C/C[C@@H](CC(=O)N[C@H](CO)Cc2ccccc2)C(=O)N1 | 14.8% | -1.8% | 18.4µM* | 8.2µM* | 1.0% | 0.1%
Clc1ccc2ncc(-c3nnnn3-c3ccccc3)c(-c3ccccc3)c2c1 | 8.0% | -10.3% | ? | ? | 2.5% | 1.9%
O=C(Nc1ncc([N+](=O)[O-])s1)c1ccc2c(c1)OCO2 | 0.0% | ? | 18.4µM* | ? | 10.0% | -9.2%
COc1ccc(Cl)cc1-n1c(N)c(C(N)=O)sc1=S | 79.4µM* | 11.9µM* | 20.6µM* | 16.4µM* | -5.1% | -2.3%
CC(=O)c1cccc(-c2ccnc3c2CC(C(=O)NCC2CC2)O3)c1 (centres undefined) | nt | -1.8% | ? | 23.1µM* | nt | nt

Screens (PubChem)
